# Source: PMC12136788
# Residue numbers refer to the chain shown, from its start. The full ranking holds about 5,800 sequences; the median of “enrichment r” is about 0.68, and the highest 2% start at about 11. The sample holds the highest values, similar sequences and a random draw of the others, so the mix is not that of the screen.
# T1: UNK ZnF1-6 (called full-length) (human, UniProt Q9C0B0 30-357)
# T1 sequence: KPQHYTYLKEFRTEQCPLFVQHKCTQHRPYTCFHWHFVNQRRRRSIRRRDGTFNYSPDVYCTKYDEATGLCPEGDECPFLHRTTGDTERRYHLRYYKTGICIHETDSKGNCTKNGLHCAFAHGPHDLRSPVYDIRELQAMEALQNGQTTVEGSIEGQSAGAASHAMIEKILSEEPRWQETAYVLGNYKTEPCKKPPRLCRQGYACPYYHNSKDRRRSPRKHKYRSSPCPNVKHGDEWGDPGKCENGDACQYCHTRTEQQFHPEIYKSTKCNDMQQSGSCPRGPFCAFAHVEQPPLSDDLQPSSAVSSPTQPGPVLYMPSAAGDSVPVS
# B1: chr11:118750849:118750950:-|3pUTR|ENSG00000110367|msi1|FALSE|unique (ssRNA)
# RNA: GGGAGUUCUACAGUCCGACGAUCAUUCUAGAAAGUACUUUGGCCUCGUGCUGUAGAGAGCAGAUUUCUAUGGUACCCUGUGUUAGUAAAGGGGCCCAGAAAUCUGGGAUGUACUGUUUGCUGCCACACUGUCUCAUCUAGUACCAACAGAGGAUUGAGCAUCA
# B2: ENSG00000198589:be:win_8001|CDS|ENSG00000198589|bound_else_gene|NA|bound_elsewhere_windowed (ssRNA)
# RNA: GGGAGUUCUACAGUCCGACGAUCUGGAGAUAACCCAGGCAGUGAGACUGCUGCUCCUCGGGCCAUUUUGACCGGCCAUGACUAUGAGGUCACAUGUGCUGCGGUGUGUGCGGAGCUAGGCCUGGUGUUGAGUGGUUCACAAGACAACAGAGGAUUGAGCAUCA
# B3: chr2:231108229:231108516:-|three_prime_utr|ENSG00000135914|control|control|control (ssRNA)
# RNA: GGGAGUUCUACAGUCCGACGAUCAAGAAUAUCUAAUUUUCCUAAUUUGGACAAGAUUAUUCCAUGAGGAAAAUAAUUUUAUAUAGCUACAAAUGAAAACAAUCCAGCACUCUGGUUAAAUUUUAAGGUAUUCGAAUGAAAUAACAACAGAGGAUUGAGCAUCA
# B4: chr5:113594843:113594944:+|3pUTR|ENSG00000047188|msi1|FALSE|bound_elsewhere (ssRNA)
# RNA: GGGAGUUCUACAGUCCGACGAUCCAACAUAAAAUCUUGAGAACCUUCUACUUUCUCUGGGAAAGCAUUAUAUAGUGGUGCAUUAGUUUAGAAAGUCAGCUAUGAUUUUGCCUAUAGUUCUAGUUAUUAGCUUUGGGGUUUUCUCAACAGAGGAUUGAGCAUCA
# B5: chr3:49657245:49657349:+|CDS|ENSG00000164061|unk|total|mutant (ssRNA)
# RNA: GGGAGUUCUACAGUCCGACGAUCCAGCCGCCGUGGCAUCAAGAAGCGGCACUCCAUGCCACGCCUGCGGGAUGCCUGUGAGCCCGAGUCUGGGACUGAGCCCUGUGUGGUCAGGAGGAUUGCCGACAGCAGCGUGCAGACAGACAACAGAGGAUUGAGCAUCA
# B6: chr1:193014253:193014354:-|3pUTR|ENSG00000116750|unk|total|mutant (ssRNA)
# RNA: GGGAGUUCUACAGUCCGACGAUCUUAACCGGUAUAAGGAUUUUUCUUAUUAAUCUAAUAAAAUUCCUUAACCGGAAUUUCCACCGCUUAAGAGUGGUUUAUUUUAUCUGCAUCUUCUUUGGUGAUUGCAAAUCCCUUGUGAUACAACAGAGGAUUGAGCAUCA
# B7: chr1:45660322:45660423:-|5pUTR|ENSG00000159592|unk|FALSE|unique (ssRNA)
# RNA: GGGAGUUCUACAGUCCGACGAUCUCCCCUUCCCCCCUUCCCCUUUUCCCCUUUCCCCUUUUGGAAACGUGUCAGGAACCAAAUAGUUUAAGAUGAGCAGUUGAGGGGACUGAGAGAGUGAUCGACACAGAACCUGGCUUCUUCCAACAGAGGAUUGAGCAUCA
# B8: ENSG00000070961:be:win_3901|3pUTR|ENSG00000070961|bound_else_gene|NA|bound_elsewhere_windowed (ssRNA)
# RNA: GGGAGUUCUACAGUCCGACGAUCAAGUGACCUGUGGAUCAUCAGUAGUACCCAAGCAUGGUCCUGAACAGUGUAUUAGCAGAGCUUUAGUUUAUCUCAGUCCUGGAUGGGAGAGAGAGGGAGGAGUAAAACUGGGCAAGACAACAACAGAGGAUUGAGCAUCA
# B9: chr11:95167508:95167609:-|3pUTR|ENSG00000149212|unk|FALSE|unique (ssRNA)
# RNA: GGGAGUUCUACAGUCCGACGAUCAAUAAUGGAGACUGAAUGAGGCGGUUUGUAUUAAAUUAUAUGCCAUGAAGUGUUCAUUUUAGCUUUAACCUAAUUAUGACUGUACCACCAUGAAGUACAGAAUGAAAAAUUAUAUAUAUGCAACAGAGGAUUGAGCAUCA
# B10: ENSG00000136451:be:win_3801|3pUTR|ENSG00000136451|bound_else_gene|NA|bound_elsewhere_windowed (ssRNA)
# RNA: GGGAGUUCUACAGUCCGACGAUCACCCCUAAGCUAGAAUGUGGUUGUCAGAACCCUGAAAGUAUUAGUUCUAAAAAAAAAAAGAUAUAUACUAGAAGUAAUUGUUUUAUCAAUUCAUUGUAUAAUAAACAGGAGUGAGACUUCCAACAGAGGAUUGAGCAUCA
# B11: chr8:80500255:80500365:+|CDS|ENSG00000205189|unk|FALSE|unique (ssRNA)
# RNA: GGGAGUUCUACAGUCCGACGAUCGAAAAACCAAACUACAAAAAGAUUUAUUUAUAAUAUUCCACCUAAUAAUGAAACGAAUUUAGAAGAUUGCUCAGUAAUGCAGCCACCUGUUGCCUAUCCAGAAGAAAAUACACUACUCAUCAACAGAGGAUUGAGCAUCA
# B12: chr8:30843048:30843149:-|CDS|ENSG00000133863|unk|FALSE|unique (ssRNA)
# RNA: GGGAGUUCUACAGUCCGACGAUCGGAUACUAUAAUUGCUUCCAGAAAGUCAGAUCAUCCAAUAAACGAAGCAACAAUUAGCAUAGAAAAUUCUAAAUUUAACAGUAAUUUGCUUGCACACCCAGAUAUUUGUUGUAUUAGUGACAACAGAGGAUUGAGCAUCA
# B13: chr2:42328916:42329027:+|CDS|ENSG00000143924|unk|total|mutant (ssRNA)
# RNA: GGGAGUUCUACAGUCCGACGAUCAGAAGGAUCUGAUGGGACAGAUAUCAAUGCACUGGUGCGAUCCCACAACCGAAAGGUGACCGCUGUUGCCGAUGACUUUUGUAAAGUCCAUCUGUUUCAGUAUCCCUGCUCCAAAGCAAACAACAGAGGAUUGAGCAUCA
# B14: chr6:52279506:52279615:-|CDS|ENSG00000112118|unk|total|mutant (ssRNA)
# RNA: GGGAGUUCUACAGUCCGACGAUCUGAGUGUGGCAUUUUUAAGACAGGACGGAGAUCACUCUGUCCCUCUGUGUGCCUUUUUCCCGGAUGAGGAGAACAAUCCCCUUGAGACAGAAUAUGGCCUUUCUGUCUACAAGGAUCACCCAACAGAGGAUUGAGCAUCA
# B15: chr1:17067933:17068034:-|3pUTR|ENSG00000117115|msi1|FALSE|unique (ssRNA)
# RNA: GGGAGUUCUACAGUCCGACGAUCACAUAAGGACCCUGGCCUACCCUCCAGCCCAACAGCCAGUUCUGGGUCAGCUGCCAACUUAGGGGUGGUUUGAUUAUCCCAUUGAAAUUCACCAGUGCCUUUGCCAAAGACCCUCUCAUUCAACAGAGGAUUGAGCAUCA
# B16: chr12:104760787:104760888:+|3pUTR|ENSG00000171310|unk|FALSE|unique (ssRNA)
# RNA: GGGAGUUCUACAGUCCGACGAUCUUCUUUUCUAAUGGCAUUGAAACUUUAAAAAAAAUGGAUUCAACUGUUUUUGCAGAAUGUAGAAAGUAUUCUGUGUCCUUGGUUAAAGAAAUCCACUUGUGAAGUGUGCCUGGAAAAUGACAACAGAGGAUUGAGCAUCA
# B17: ENSG00000033178:stop:overlap|stop_codon|ENSG00000033178|stop_codon|NA|stop_codon (ssRNA)
# RNA: GGGAGUUCUACAGUCCGACGAUCCUAUUGAAAUUUAUGGCUGUCCGAAUAUUUGUUUGUUAAUACAUAAGUGUUCUGUAUAUUAGUAUUCUCUUAUCCUUCACAUCCAGCUUUGCUACUCUGUGGCAUUAGACAACUUUUUUCCAACAGAGGAUUGAGCAUCA
# B18: chr17:80395157:80395266:+|3pUTR|ENSG00000173821|unk|FALSE|bound_elsewhere (ssRNA)
# RNA: GGGAGUUCUACAGUCCGACGAUCCUUCAAAGCCUUAACUGUCAAAUCUUGCAUUAUCUUGUUUGUACAGAAAUAUACUGGCCUAGCAGAGGCAAAAAAAAAAAAAAUGAAUUUUAUUUUACUUGUCACACCUGUCUUAAUAAACAACAGAGGAUUGAGCAUCA
# B19: chr7:123541454:123541562:-|3pUTR|ENSG00000128609|unk|FALSE|unique (ssRNA)
# RNA: GGGAGUUCUACAGUCCGACGAUCUCCAUAGUGUCAUUUUAUUUUAGUCAUUAUUGAAUUAUACCAUUUACUCUGUUUUCUUAUAGUCUUAAUUUUAUUAUAUUUUGUUGUUACUGUAUUAUAUUUGAAAACCUUCAAAUUAGACAACAGAGGAUUGAGCAUCA
# B20: chr10:117282838:117282939:-|3pUTR|ENSG00000165650|unk|FALSE|bound_elsewhere (ssRNA)
# RNA: GGGAGUUCUACAGUCCGACGAUCCCCCUUGUGUUAUUUUUCUUCCUCUUGGUUUUUGAAUUAGUGUUAAAUAGAAUACUGUCUAGAUUCUUAAAAUAUUUUCAUUUCCAUCAUGGUUAUAACAAAUUUGCUGCAUGCCCAAACCAACAGAGGAUUGAGCAUCA
# B21: chr7:111727939:111728040:-|3pUTR|ENSG00000128512|unk|FALSE|unique (ssRNA)
# RNA: GGGAGUUCUACAGUCCGACGAUCAAGUGGUAAAUAGUGAUAAAGACUCCUUUUGUACCUUUUUAUGUUCACUUUUUUUUAUAUAGUUUAAUCUUAAAACCAAUACGAUAUUGUCAAACGAUACAAUGUGUGACAAUGUUGUAUCAACAGAGGAUUGAGCAUCA
# B22: chr7:123541454:123541562:-|3pUTR|ENSG00000128609|unk|total|mutant (ssRNA)
# RNA: B19 RNA with U28C, A29C, U44C, A45C, U83C, A84C, U140C, A141C
# B23: chr19:811491:811550:+|3pUTR|ENSG00000011304|msi1_unk|FALSE|overlapping (ssRNA)
# RNA: GGGAGUUCUACAGUCCGACGAUCUAGCAAUAUUUCCAGUUGACCAAAUAUUCUAAUCUUUUUUCAUUUAUAUGCAAAAGAAAUAGUUUUAAGUAACUUUUUAUAGCAAGAUGAUACAAUGGUAUGAGUGUAAUCUAAACUUCCCAACAGAGGAUUGAGCAUCA
# B24: chr7:111727939:111728040:-|3pUTR|ENSG00000128512|unk|total|mutant (ssRNA)
# RNA: B21 RNA with U34C, A35C, U83C, A84C
# B25: chr2:227556236:227556337:+|3pUTR|ENSG00000173744|msi1|FALSE|bound_elsewhere (ssRNA)
# RNA: GGGAGUUCUACAGUCCGACGAUCUGUUGAAUGCCUUUUUGCAAUGAUGACUGAGUUGUUAUCAUAGUAUUUUAAAACCUGUAUAGUGUUUUAGACUUGUUAAAACAUUGCUGUCUAGUGUACAUCUAGCUAAAAGUGUGGUUUCAACAGAGGAUUGAGCAUCA
# B26: chr6:11183298:11183399:-|3pUTR|ENSG00000111859|msi1|total|mutant (ssRNA)
# RNA: GGGAGUUCUACAGUCCGACGAUCACAUUUCACAUUUUUAAAACCAAAUGUUCAAUCUGUAUUACUCUUUGCCGUCUUGUAUGCCGAGGCUAUUUUUAAAUCAUUAAAUUUUCCGAUCUCUGUUUUCACCGCCACUGGGUUUUCCAACAGAGGAUUGAGCAUCA
# B27: chr5:159157431:159157536:-|3pUTR|ENSG00000145860|unk|FALSE|bound_elsewhere (ssRNA)
# RNA: GGGAGUUCUACAGUCCGACGAUCCAAAAAGUGUUUUUCAGACCUCGGUAUUCCUAAUGUGGGAUGUGACUUUAUUUUAUUUUUAGUAGCAAAUUUGGAUGUAGACUGACAGACAUAGCUGAAUGUCUUAAUAAAUUUAAAUUUCAACAGAGGAUUGAGCAUCA
# B28: chr5:159157431:159157536:-|3pUTR|ENSG00000145860|unk|total|mutant (ssRNA)
# RNA: B27 RNA with U83C, A84C, U86C, A87C, U101C, A102C, U115C, A116C
# Molecular target: T1, UNK ZnF1-6 (called full-length)
# Experiment: nsRBNS (natural sequence RNA bind-n-seq); RBNS binding buffer (assumed for nsRBNS): 25 mM Tris pH 7.5, 150 mM KCl, 3 mM MgCl2, 0.01% Triton X-100, 500 ug/ml BSA, 20 U/ml SUPERase-In, 4 C; UNK is unkempt and MSI1 is Musashi-1; names of the RNAs are library labels; protein concentration not given here; high values mean tight binding
row,Binder,binding signal [enrichment R]
1,B1,0.975
2,B2,0.695
3,B3,1.88
4,B4,5.33
5,B5,0.785
6,B6,0.372
7,B7,0.765
8,B8,1.72
9,B9,8.52
10,B10,2.41
11,B11,9.28
12,B12,14.2
13,B13,0.381
14,B14,0.393
15,B15,0.896
16,B16,0.431
17,B17,0.919
18,B18,0.564
19,B19,150
20,B20,3.48
21,B21,21.5
22,B22,17
23,B23,0.832
24,B24,2.33
25,B25,0.596
26,B26,1.08
27,B27,11.8
28,B28,0.813
